From PubChem BioAssay
This is one part of a sample in which hits are shown more often than they occur.
Tgondii IFNg: inhibitors of Toxoplasma gondii growth with IFN-gamma. Toxoplasma gondii growth in IFN-gamma-treated host cells; hits give low values. activity change, negative = inhibition, % (test concentration not listed). 3.8% of 69,000 active; in the data active = activity change below about -70%, passing the limit was not always enough;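 note: host cells are HeLa cells infected with Toxoplasma gondii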
Numbers stand for hits; i = inactive.

SMILES	Tgondii IFNg
Cc1ccc(S(=O)(=O)NCCc2csc(-c3ccc(Cl)cc3)n2)cc1C	-83
CCc1nc(SCC(=O)N2c3ccccc3Sc3ccccc32)c2ccccc2n1	-82
COc1ccc(-c2nccn2CCc2cnc[nH]2)c(C)c1C	i
CN1C(=O)CCc2cc(NS(=O)(=O)c3ccc(Br)cc3)ccc21	-95.1
Cc1cc(C)c(NC(=O)CN2C(=O)CCc3cc(S(=O)(=O)N4CCC(C)CC4)ccc32)c(C)c1	i
Cc1ccc(-c2nc3c(s2)CN(S(=O)(=O)c2ccc(C)c(C)c2)CC3)cc1	i
Cc1oc(C2CCN(S(=O)(=O)c3cc(F)ccc3F)CC2)nc1C(=O)N1CCCC1	i
COCC(=O)N1[C@@H]2CN(C(=O)c3cccnc3)c3ccccc3[C@@H]2[C@@H]1CO	i
C[C@H](CO)N1C[C@H](C)[C@@H](CN(C)S(=O)(=O)c2ccc(Cl)cc2)OCCCC[C@H](C)Oc2ccc(NC(=O)Nc3ccc(C(F)(F)F)cc3)cc2C1=O	i
Clc1ccc(CNc2nc(SCc3ccc(Cl)cc3)nc3ccccc23)cc1	i
CCCNC(=O)C[C@H]1CC[C@H]2[C@@H](COC[C@@H](O)CN2C(=O)c2ccc(F)cc2)O1	i
CCO[C@@H]1CCN(C(=O)C(C)C)[C@@H]2CCO[C@H]21	i
O=C(Nc1ccccc1C(=O)Nc1cccc2ccccc12)Nc1cccc2ccccc12	i
Cc1ccc(C)c(NC(=O)N2CCC3(CC2)Nc2cc(C)ccc2-n2cccc23)c1	i
Cc1c(Nc2ncnc3sc4c(c23)CCCC4)c(=O)n(-c2ccccc2)n1C	i
CCCNC(=O)N1CC2(C1)[C@H](c1ccccc1)[C@H](CO)N2CC1CCOCC1	i
COc1cccc(-n2c(=O)c(C(=O)NCc3ccccc3C)c(O)c3cccnc32)c1	i
CC(C)(C)c1cc(CN2CCCC2c2ccccn2)[nH]n1 (stereo not drawn)	i
COc1ccc(-c2nc(C)c(CCNC(=O)C(=O)Nc3ccccc3)s2)cc1	i
CC1(C)[C@@H](O)CC[C@]2(C)[C@H]3C(=O)C=C4[C@@H]5C[C@@](C)(C(=O)O)CC[C@]5(C)CC[C@@]4(C)[C@]3(C)CC[C@@H]12	i
Cc1cc(C)c2c(n1)sc1c(=O)n(N)c(C)nc12	i
COc1ccc(NC(=O)c2nc(Nc3ccccc3)c3ccccc3n2)cc1	i
c1coc(Cn2ccnc2-c2ccc(-c3ccn[nH]3)o2)c1	i
CCCc1c(-c2ccccc2)nc2[nH]c3ccccc3n2c1=O	i
COCCN1C(=O)CCc2cc(NS(=O)(=O)c3ccc(Br)cc3)ccc21	i
SMILES	Tgondii IFNg
Cc1nc(-n2cnnc2)ccc1-c1cccc(Cl)c1Cl	-84
C[C@H](NC(=O)C[C@H]1CC[C@H]2[C@@H](COC[C@@H](O)CN2Cc2ccc(C(F)(F)F)cc2)O1)c1ccccc1	i
O=C1CSC(c2ccccc2)N1Nc1nc(N2CCOCC2)nc(N2CCOCC2)n1 (stereo not drawn)	i
COc1cc(NC(=O)Nc2ccc(-c3nc(-c4ccc(C)cc4)co3)cc2)cc(OC)c1OC	i
COc1ccc(-c2nc3c(s2)CN(S(=O)(=O)c2ccc(C)c(C)c2)CC3)cc1	-103
CNc1ccc2nnc(C(F)(F)C(F)(F)C(F)(F)F)n2n1	i
O=C(NC(c1nccs1)C1CCCN(Cc2cccc(F)c2)C1)c1ccccc1 (stereo not drawn)	i
Fc1ccccc1-n1cc(-c2ccnc(NCc3ccon3)n2)cn1	-76.0
CCOc1ccc(C2c3[nH]c4ccccc4c3CCN2C(=O)c2cccnc2)cc1 (stereo not drawn)	i
O=C(CCn1nnc2ccccc21)Nc1nnc(COc2ccc(F)cc2)s1	i
CCOc1ccc(C2c3[nH]c4ccccc4c3CCN2C(=O)COC)cc1 (stereo not drawn)	i
CCOC(=O)C1=C(C)NC(C)=C(C(=O)OC)C1c1cccc([N+](=O)[O-])c1 (stereo not drawn)	i
COCC(=O)Nc1ccc2c(c1)OC[C@@H](C)N(C)C[C@@H](C)[C@H](OC)CN(C)C2=O	i
COc1ccccc1-c1nc(CN(c2ccc(C)cc2)S(=O)(=O)c2cccs2)c(C)o1	i
O=C(CCC1N=C2c3ccccc3N=C(SCc3ccccc3Cl)N2C1=O)NCc1cccs1 (stereo not drawn)	i
c1ccc(-c2[nH]cnc2-c2cccc(-n3cccn3)c2)cc1	-94.9
Cc1cc(F)ccc1NS(=O)(=O)c1cc2c3c(c1)CCN3C(=O)CC2	i
CCCCC1C(=O)N(C)CCN1C(=O)c1cn(CCC2CCCCC2)nn1 (stereo not drawn)	i
CCCCCC(=O)Nc1ccc2c(c1)Cc1ccccc1-2	i
CC(=O)c1cccc(NC(=S)Nc2ccc(F)cc2)c1	i
OC1(C(F)(F)F)CC(c2ccncc2)=NN1 (stereo not drawn)	i
CNC(=O)c1ccc(-c2nc(CN3CCN(C(=O)Nc4cc(OC)cc(OC)c4)CC3)c(C)o2)cc1	i
COc1ccc(-c2cc(=O)c3c(O)cc(O)cc3o2)cc1O	i
N#Cc1cc2c(ccc3ccccc32)oc1=N	i
COc1ccc2c(c1)c1c(n2Cc2ccccc2)CCCC1	i
SMILES	Tgondii IFNg
C=CCN(Cc1cccc(OC)c1)C(=O)c1cc(Cl)ccc1OC	i
CCOc1ccccc1CN(C(=O)c1ncccc1C)C1CC1	i
COCCCN=C(Nc1cccc(C(=O)O)c1)N1CCN(c2ncnc3ccccc23)CC1	i
Cc1cnn(Cc2nc(-c3ccc(NC(=O)c4ccc(Cl)cc4)cc3)oc2C)c1	-87
CC(C)N1CCC2(CC1)CC(NC(=O)c1csnn1)c1ccccc1O2 (stereo not drawn)	i
COCC(=O)N[C@H]1CN(Cc2scnc2C)C[C@H]2CCCO[C@H]21	-81
COc1ccc(-c2nc(CN3C(=O)C(O)(c4cccc(C)c4)c4ccccc43)c(C)o2)cc1 (stereo not drawn)	i
O=C(c1ccc2c(c1)OCO2)N1CC[C@@H]2[C@H](CO)Nc3ccc(C#Cc4ccccc4)cc3[C@@H]21	i
Cc1ccccc1N1CC2(CCN(S(=O)(=O)C3CC3)C2)CC1=O (stereo not drawn)	i
CCOc1cccc(C2c3[nH]c4ccccc4c3CCN2C(=O)c2ccncc2)c1 (stereo not drawn)	-84.2
COc1ccc(Br)cc1-c1nc(Cn2nnc(C(=O)Nc3ccccc3Cl)c2C)c(C)o1	i
NCC1CCN(Cc2cc(F)ccc2O)C1 (stereo not drawn)	i
Cc1ccc(C(=O)N2CCc3c([nH]c4ccccc34)C2c2ccc(C)cc2)cc1 (stereo not drawn)	i
Cc1ccc(C)c(-c2coc(-c3ccc(NC(=O)Nc4ccccc4)cc3)n2)c1	i
C[C@H](CO)N1C[C@H](C)[C@H](CN(C)CC2CCCCC2)OCCCC[C@H](C)Oc2ccc(NC(=O)Nc3ccc(C(F)(F)F)cc3)cc2C1=O	i
C[C@H](CO)N1C[C@H](C)[C@H](CN(C)Cc2cccc(C(F)(F)F)c2)OCc2cnnn2CCCC1=O	i
O=C(O)CCC(=O)Nc1ccc(S(=O)(=O)N2CCCC2)cc1	i
O=C(NC1CC1)c1ccnc(N2CCC3(CCCO3)CC2)c1	i
CCOC(=O)c1c(NC(=O)c2cc(-c3ccccc3)nc3ccc(C)cc23)sc(C)c1C	i
COCC#Cc1ccc([C@@H]2[C@H](CO)N3CCCCN(C(=O)NC4CCCC4)C[C@@H]23)cc1	i
Clc1cccc(-c2nccn2-c2ccc(Oc3nn[nH]n3)cc2)c1	i
Cc1ccc2[nH]c3c(c2c1)CCc1nonc1-3	-98.7
C=CCOC1C2CCC1N(C(=O)c1cc(C)nn1CC)CCO2 (stereo not drawn)	i
COc1cc(C)c2c(c1)C=CC1C2CCC2(C)C(O)CCC12 (stereo not drawn)	i
